{"source": "PubChem BioAssay AID1347422", "about": "(Sanford-Burnham Center for Chemical Genomics, 2020)", "note": "Over roughly 1,000 compounds, “thermal shift dTm” has its median near 0.19; the highest 2% begin near 1.7. This is one part of a sample in which the highest values are shown more often than they occur. Activity calls are given as the source filed them.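 The calls were made as follows: active = mean rise in melting temperature of at least 1 degC over same-plate control wells; inactive = below that, where a call was filed.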", "data": [{"biological_target": "Sulfhydryl oxidase 1 (Homo sapiens) (UniProt O00391)", "sequence (O00391 whole entry, looked up)": "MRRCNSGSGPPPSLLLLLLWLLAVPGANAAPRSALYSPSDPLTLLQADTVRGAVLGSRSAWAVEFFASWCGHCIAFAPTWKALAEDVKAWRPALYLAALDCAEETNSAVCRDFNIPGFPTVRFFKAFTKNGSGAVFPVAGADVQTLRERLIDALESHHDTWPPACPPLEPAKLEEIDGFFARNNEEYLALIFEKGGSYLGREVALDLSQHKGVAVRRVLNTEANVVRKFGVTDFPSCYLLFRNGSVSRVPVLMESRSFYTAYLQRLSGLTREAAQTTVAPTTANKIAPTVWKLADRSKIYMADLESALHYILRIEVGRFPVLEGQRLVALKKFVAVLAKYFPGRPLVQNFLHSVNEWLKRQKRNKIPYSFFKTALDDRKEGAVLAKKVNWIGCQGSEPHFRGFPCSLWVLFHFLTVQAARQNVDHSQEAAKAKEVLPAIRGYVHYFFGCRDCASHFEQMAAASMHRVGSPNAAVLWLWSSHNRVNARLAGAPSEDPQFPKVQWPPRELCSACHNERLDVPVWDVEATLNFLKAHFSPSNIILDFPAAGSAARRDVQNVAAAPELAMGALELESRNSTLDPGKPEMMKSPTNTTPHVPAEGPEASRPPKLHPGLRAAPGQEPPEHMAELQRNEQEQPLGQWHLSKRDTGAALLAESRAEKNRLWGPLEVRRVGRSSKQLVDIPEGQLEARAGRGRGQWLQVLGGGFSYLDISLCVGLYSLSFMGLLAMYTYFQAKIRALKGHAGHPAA", "assay": "ligand-induced melting shift of human QSOX1 – biophysical, protein thermal shift, single concentration, QSOX1 inhibitor project, confirmation (AID 1347422);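 also: dTm is compound Tm minus mean Tm of DMSO-only wells on that plate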", "settings": "recombinant hQSOX1 thermal shift, Sypro Orange, at 25 µM, stronger effect = higher value", "values": [{"compound": "COc1ccc(-c2cc(C(F)(F)F)nc(NCc3cccs3)n2)cc1OC", "thermal shift dTm": "0.11 °C"}, {"compound": "Cc1nc(NC(=O)c2ccc(Br)s2)sc1C", "thermal shift dTm": "0.27 °C"}, {"compound": "c1csc(-c2nc(-c3cccs3)c(-c3cccs3)[nH]2)c1", "thermal shift dTm": "0.06 °C"}, {"compound": "CCOc1ccc(NC(=O)Nc2cc(C)ccc2F)cc1", "thermal shift dTm": "2.42 °C (active)"}, {"compound": "CCN(CC)c1ccc2cc(-c3nc4ccccc4o3)c(=O)oc2c1", "thermal shift dTm": "0.15 °C"}, {"compound": "COc1ccc(C(=O)Nc2nc(-c3cc(OC)ccc3OC)c(C)s2)cc1", "thermal shift dTm": "2.73 °C (active)"}, {"compound": "O=C(CN(c1ccccc1F)S(=O)(=O)c1ccccc1)Nc1ccc(F)cc1F", "thermal shift dTm": "-0.03 °C (inactive)"}, {"compound": "CC(=O)Nc1cccc(NC(=O)c2cccc(NC(=O)c3ccco3)c2)c1", "thermal shift dTm": "0.37 °C"}, {"compound": "Cc1ccc(NC(=O)C(C)Sc2nc3c(c(=O)[nH]2)CCCC3)cc1Cl", "note": "(stereo unspecified)", "thermal shift dTm": "0.01 °C"}, {"compound": "c1cc(NCc2ccc3c(c2)OCO3)cc(-c2nc3ccccc3[nH]2)c1", "thermal shift dTm": "2.39 °C (active)"}, {"compound": "CCSC1=N/C(=C\\c2ccc(-c3cccc(Cl)c3)o2)C(=O)S1", "thermal shift dTm": "0.25 °C"}, {"compound": "Cc1cc2ncn(CCCOc3ccc(Cl)cc3)c2cc1C", "thermal shift dTm": "0.11 °C"}, {"compound": "Cc1cccc(Nc2nc3ccc(C)cc3n3cnnc23)c1", "thermal shift dTm": "0.19 °C"}, {"compound": "COc1ccc(-c2nc(-c3cccs3)c(-c3cccs3)[nH]2)cc1", "thermal shift dTm": "0.25 °C"}, {"compound": "Cc1ccc(NC(=O)Nc2ccc(Br)cc2)nc1", "thermal shift dTm": "0.28 °C"}, {"compound": "Cc1nc(-c2cccc(NC(=O)c3cccc(F)c3)c2)cs1", "thermal shift dTm": "3.41 °C (active)"}, {"compound": "O=C(CCC(=O)OCc1ccc(Br)cc1)Nc1cc(C(F)(F)F)ccc1Cl", "thermal shift dTm": "0.17 °C"}, {"compound": "CCCn1c(=O)[nH]c(=O)c2c(-c3cccc4ccccc34)ccnc21", "thermal shift dTm": "0.25 °C"}, {"compound": "Cc1ccc2ccc(C(Nc3ccccn3)c3ccc(Cl)cc3)c(O)c2n1", "note": "(stereo unspecified)", "thermal shift dTm": "0.57 °C"}, {"compound": "N#Cc1nc(/C=C/c2cccs2)oc1NCCc1ccccc1", "thermal shift dTm": "-37.7 °C (inactive)"}, {"compound": "O=c1c2ccccc2ncn1CCCOc1ccc2ccccc2c1Br", "thermal shift dTm": "0.11 °C"}, {"compound": "COc1cccc(C(=O)NCCc2c[nH]c3ccc(C)cc23)c1", "thermal shift dTm": "0.07 °C"}, {"compound": "O=C(Nc1cccc(NC(=O)c2ccco2)c1)c1cccc(F)c1", "thermal shift dTm": "1.39 °C (active)"}, {"compound": "Cc1ccc(-n2[nH]c(CSc3nnnn3-c3ccccc3)cc2=O)cc1", "thermal shift dTm": "0.43 °C"}, {"compound": "Cc1ccc(-c2noc(CNC(=O)C34CC5CC(CC(C5)C3)C4)n2)cc1", "thermal shift dTm": "0.16 °C"}, {"compound": "Cc1nonc1CC(=O)N1CCc2ccc(NC(=O)Cc3ccccc3F)cc2C1", "thermal shift dTm": "0.29 °C"}, {"compound": "CCc1nc2sc(C(=O)c3ccccc3)c(N)c2c2c1CCCC2", "thermal shift dTm": "0.11 °C"}, {"compound": "N#Cc1cccc(NC(=O)c2cc3ccccc3o2)c1", "thermal shift dTm": "0.32 °C"}, {"compound": "CCCc1cc(=O)[nH]c(SCC(=O)Nc2nc(-c3ccccc3)cs2)n1", "thermal shift dTm": "1.07 °C (active)"}, {"compound": "CC(=O)Nc1ccc(NC(=O)c2cc3ccccc3o2)cc1", "thermal shift dTm": "1.73 °C (active)"}, {"compound": "COc1ccc(NC(=O)Nc2cccc(Cn3cc(Cl)cn3)c2)cc1", "thermal shift dTm": "2.14 °C (active)"}, {"compound": "O=C(Nc1ccc2[nH]ncc2c1)c1cccc(F)c1", "thermal shift dTm": "1.63 °C (active)"}, {"compound": "O=C(NCCc1ccccc1)c1ccc(NC(=O)C2CC2)cc1", "thermal shift dTm": "0.04 °C"}, {"compound": "O=C(CCSc1nc2sc3c(c2c(=O)[nH]1)CCCC3)Nc1ccccc1", "thermal shift dTm": "0.02 °C"}, {"compound": "O=C(NCc1ccc(Cl)c(Cl)c1)c1ccc(Br)cc1", "thermal shift dTm": "-0.13 °C (inactive)"}, {"compound": "CC(=O)c1sc(Nc2ccc(Oc3ccccc3)cc2)nc1C", "thermal shift dTm": "0.15 °C"}, {"compound": "COc1ccc(C(=O)Nc2ccc(Cl)c(C)n2)cc1Cl", "thermal shift dTm": "1.85 °C (active)"}, {"compound": "CCOc1ccc(NC(=O)c2ccc(-c3csc(C)n3)cc2)cc1", "thermal shift dTm": "0.15 °C"}, {"compound": "O=C(Nc1ccc(Cl)cc1)Nc1ccccc1OC(F)F", "thermal shift dTm": "0.25 °C"}, {"compound": "COc1cc(CO)cc(Cl)c1OCc1cccc2ccccc12", "thermal shift dTm": "0.21 °C"}, {"compound": "Cc1cc(NC(=O)c2ccccn2)ccc1NC(=O)c1cc2ccccc2o1", "thermal shift dTm": "0.19 °C"}, {"compound": "CCOc1ccc(NC(=O)Nc2cnccn2)cc1", "thermal shift dTm": "0.09 °C"}, {"compound": "Cc1noc(NS(=O)(=O)c2ccc(NC(=O)Nc3ccc(Cl)cc3)cc2)c1C", "thermal shift dTm": "0.7 °C"}, {"compound": "COc1cccc(NC(=O)Nc2cc(C)ccc2F)c1", "thermal shift dTm": "0 °C"}, {"compound": "CC(=O)Nc1cccc(NC(=O)COc2ccc(F)cc2Cl)c1", "thermal shift dTm": "0 °C (inactive)"}, {"compound": "Cc1cc(N(C)C)nc(N2CCN(C(=O)Nc3cccc(F)c3)CC2)n1", "thermal shift dTm": "-0.08 °C (inactive)"}, {"compound": "CCOc1ccc(NC(=S)N2CCC(C(N)=O)CC2)cc1", "thermal shift dTm": "-0.13 °C (inactive)"}, {"compound": "NC(=O)c1ccc(-c2ccc3[nH]ccc3c2)nc1", "thermal shift dTm": "0.79 °C"}, {"compound": "C(=C\\c1nnc(-c2ccccc2)o1)/c1cc2ccccc2o1", "thermal shift dTm": "0.18 °C"}, {"compound": "C=CCN1C(=O)C(c2c(C)[nH]c3ccccc23)(c2c(C)[nH]c3ccccc23)c2ccccc21", "thermal shift dTm": "1.05 °C (active)"}, {"compound": "CCN(CC)C(=O)c1cccc(NC(=O)Nc2ccc(Cl)cc2)c1", "thermal shift dTm": "0.23 °C"}, {"compound": "Cc1ccccc1COc1ccc(Br)cc1/C=C1/N=C(c2ccco2)OC1=O", "thermal shift dTm": "0.82 °C"}, {"compound": "COc1ccc(-c2c(-c3ccc(OC)c(C)c3O)n[nH]c2C(F)(F)F)cc1", "thermal shift dTm": "0.76 °C"}, {"compound": "Cc1ccc(Nc2nc(-c3sc(C)nc3C)cs2)nc1", "thermal shift dTm": "0.16 °C"}, {"compound": "CCc1ccc(NC(=O)Nc2cc(F)ccc2F)cc1", "thermal shift dTm": "-15.7 °C (inactive)"}, {"compound": "NC(=O)c1ccc(NC(=O)C2CC2(c2ccccc2)c2ccccc2)cc1", "note": "(stereo unspecified)", "thermal shift dTm": "0.19 °C"}]}]}
